From PubChem BioAssay
Pf growth 96h: Primary qHTS for delayed death inhibitors of the malarial parasite plastid, 96 hour incubation | P. falciparum luciferase reporter growth, 96 h | Potency, µM (top dose mostly 28.7 µM), for the others: at the highest dose activity change, negative = inhibition, usual class: inhibitors | 320,000 tested, 6.9% active; further: potency means the concentration at half of the fitted maximal effect
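Erythrocytes infected with luciferase-expressing P. falciparum were dispensed at 2% hematocrit and 0.05% parasitemia (final), then incubated with compounds 96 hours at 37 C in 5% CO2. Luminescence after detection reagent addition reported growth.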
Pf growth 48h: Primary qHTS for delayed death inhibitors of the malarial parasite plastid, 48 hour incubation; AID 504832, 2011; P. falciparum luciferase growth in erythrocytes, 48 h; Potency, µM (doses to about 28.7 µM), for the others: at the top dose activity change, negative = inhibition, most hits filed as inhibitors; 310,000 tested, 5.9% active; further: potency means the concentration at half of the fitted maximal effect
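Compounds are pin-transferred into medium, infected erythrocytes (2% hematocrit, 0.1% parasitemia final) are added, and plates sit one parasite generation at 37 C in 5% CO2. Detection reagent is then added and luminescence measured.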
Marburg entry inh: qHTS for inhibitors of binding or entry into cells for Marburg Virus; Marburg virus pseudotyped entry inhibition, cell reporter; Potency, µM (series often up to 37.8 µM), for inactives: at the top dose activity change, negative = inhibition, actives largely listed as inhibitors; 300,000 tested, 1.8% active; calls by dose curve; tested in HEK293 cells; further: potency means the concentration at half of the fitted maximal effect
HCMV antiviral: qHTS Assay for inhibitors of the human cytomegalovirus (HCMV) | HFF cells, HCMV-luciferase reporter, 72 h; active compounds read low | activity change, negative = inhibition, % at 57.5 µM | AID 1259415, 2018 | 410,000 tested, 4.5% active; in the data active means activity change below about -60%; inconclusive means no clear call, values can overlap the other calls; inactive means above about -39%
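HFF cells seeded 16 h at 37C, treated with compounds, infected with luciferase-reporter HCMV at MOI 1 PFU/cell; luciferase read at 72 h post infection, normalized to buffer-only and Salinomycin controls.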
Lassa entry inh: qHTS for Inhibitors of binding or entry into cells for Lassa Virus | Lassa virus pseudotype entry inhibition, cell reporter | Potency, µM (series often up to 37.9 µM), for the others: at the top dose activity change, negative = inhibition, actives largely listed as inhibitors | 300,000 tested, 1.2% active | AID 540256, 2011; calls by dose curve; tested in HEK293 cells; further: potency means the concentration at half of the fitted maximal effect; nearly all actives have a fitted effect of over 50% in size
HCV inh: qHTS Assay for Inhibitors of Hepatitis C Virus (HCV); Potency, µM (top dose mostly 41.8 µM), for inactives: at the top dose activity change, negative = inhibition, most hits filed as inhibitors; 340,000 tested, 3.4% active; Huh7.5.1 HCVcc-Cre infection, luciferase reporter, 44 h; further: potency means the concentration at half of the fitted maximal effect
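Seed cells (1,000/well) for 4 h; treat with compound and infect with HCVcc-Cre, moi about 0.5. Incubate 44 h, then detect luciferase activity.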
* = called active by the depositor; [ ] = remark or other dose. This is a sample that favours compounds with a hit; in the whole collection about 14% have one here. Unless noted, the call rests on the fitted dose curve; in most records, active means well fitted inhibition curve with a large enough effect; inconclusive means small, poorly fitted or top-dose-only effect, or another doubt; inactive means no such curve, though single readings can be large or run the other way. On the % scale 0 is the no-effect control and ±100 the full control effect.

Screening O=C(COC(=O)/C=C/c1ccc(OC(F)F)cc1)NCc1cccs1 returned Pf growth 96h -46.7%, Pf growth 48h 10.9%, Marburg entry inh 9.4%, HCMV antiviral -64.2*, Lassa entry inh inconclusive and HCV inh 10.7%.
`Cc1ccnc(N2CCN(c3cc(C)c(C#N)c4nc5ccccc5n34)CC2)c1` gave Marburg entry inh -21.2%, HCMV antiviral -6.9, Lassa entry inh -4.2% and HCV inh 5.9%.
Screening Cc1ccc(NC2CCCN(C(=O)c3ccccc3-c3ncc[nH]3)C2)cc1C (stereo not drawn) returned Pf growth 96h 1.5%, Pf growth 48h -2.1%, HCMV antiviral -10.3 and HCV inh 3.3%.
For CCn1cc(C(=O)NCc2ccc3c(c2)OCO3)c(=O)c2cc(F)c(N3CCN(C(=O)c4ccco4)CC3)cc21 the results were Pf growth 48h 8.28µM*, Marburg entry inh inconclusive, HCMV antiviral -73.0*, Lassa entry inh inconclusive and HCV inh inconclusive.
COC(=O)c1c(N)[nH]c(C(=O)c2ccccc2)c1-c1ccc(Cl)cc1 was read as HCMV antiviral -5.6.
For CCCOc1ccc(F)cc1-c1cc(C(=O)NCc2cc(OC)cc(OC)c2)[nH]n1 the results were HCMV antiviral 28.8.
`Cc1[nH]c(=O)[nH]c(=O)c1C1N2CC3(C(C)C)CN1CC(C(C)C)(C2)C3=O` (stereo not drawn) gave Marburg entry inh 20.0%[46.1 µM], HCMV antiviral -4.4 and Lassa entry inh 2.0%[46.1 µM].
For CCOC(=O)c1c(C)[nH]c(CCC(=O)Nc2ccc(N(CC)CC)cc2C)c1C the results were HCMV antiviral 11.7 and Lassa entry inh inconclusive.
`CC12CCC(C)(c3nc4ccccc4nc31)C2(C)C` gave Pf growth 96h inconclusive, Pf growth 48h 10.3%, Marburg entry inh 3.2%[46.1 µM], HCMV antiviral 15.1, Lassa entry inh 8.0% and HCV inh 20.1%.
For O=C1NC(=S)N(C(=O)c2ccc(F)cc2)/C1=C/c1cccnc1 the results were Pf growth 96h inconclusive, Pf growth 48h inconclusive, Marburg entry inh -23.9%, HCMV antiviral -12.6, Lassa entry inh inconclusive and HCV inh 6.8%.
S=C(NC1CCCCC1)N1CCOCCOCCN(C(=S)NC2CCCCC2)CCOCC1 was read as Pf growth 96h 4.65µM*, Pf growth 48h 11.7µM*, Marburg entry inh -18.0%[14.2 µM], HCMV antiviral inconclusive, Lassa entry inh 6.8% and HCV inh 19.6%.
Screening COc1ccc(NC(=O)CCCc2nnc3n(CCC(C)C)c(=O)c4sccc4n23)cc1Cl returned HCMV antiviral 20.8 and Lassa entry inh 6.9%[46.1 µM].
`CCN(CC)S(=O)(=O)c1cc(C(=O)Nc2cc(C)on2)ccc1Cl` gave Pf growth 96h inconclusive, Pf growth 48h inconclusive, Marburg entry inh -27.5%[46.1 µM], HCMV antiviral -63.9*, Lassa entry inh 12.1%[46.1 µM] and HCV inh inconclusive.
Screening Cc1ccc(S(=O)(=O)N2CCC(C(=O)N3CCC[C@H]3C(=O)NCc3ccco3)CC2)cc1 returned Pf growth 96h 13.1µM*, Pf growth 48h 11.7µM*, Marburg entry inh -10.1%, HCMV antiviral -37.2, Lassa entry inh 4.4% and HCV inh -4.3%.
Screening COc1ccc(Cl)cc1NC(=O)c1c(NCc2cccs2)sc2c1CCC(C)C2 (stereo not drawn) returned HCMV antiviral 2.6 and Lassa entry inh 16.6%[46.1 µM].
For COC(=O)CCC(=O)NC(=S)Nc1ccccc1F the results were Pf growth 96h 11.6%, Pf growth 48h 4.5%, HCMV antiviral -8.8 and HCV inh 22.2%.
For N=c1ccn(Cc2ccccc2Cl)cc1 the results were Pf growth 48h 4.65µM*, Marburg entry inh inconclusive, HCMV antiviral -85.2*, Lassa entry inh -2.1% and HCV inh 2.51µM*.
Screening O=C(COC(=O)C1=COCCO1)NCc1ccc(Cl)cc1Cl returned HCMV antiviral -60.6*.
For O=C(/C=C/c1ccc(Cl)cc1)NCc1ccco1 the results were Pf growth 96h inconclusive, Pf growth 48h -30.0%, Marburg entry inh inconclusive, HCMV antiviral -64.2*, Lassa entry inh 6.51µM* and HCV inh 0.6%.
Screening C=CCNC(=S)Nc1ccc(OC(F)F)c(Cl)c1 returned Pf growth 96h -16.1%, Pf growth 48h -7.1%, Marburg entry inh -27.9%[46.1 µM], HCMV antiviral inconclusive, Lassa entry inh inconclusive and HCV inh 11.2µM*.
Screening O=c1c2cc3c(cc2[nH]c(=S)n1C1CCN(Cc2ccccc2)CC1)OCO3 returned Pf growth 96h inconclusive, Pf growth 48h 27.1%, Marburg entry inh inconclusive, HCMV antiviral -33.0, Lassa entry inh 21.3%[46.1 µM] and HCV inh 12.6µM*.
Screening CC(=O)c1ccc(N2CCN(C(=O)Cc3cccs3)CC2)cc1 returned Pf growth 96h -2.8%, Pf growth 48h -10.9%[5.75 µM], Marburg entry inh inconclusive, HCMV antiviral 47.8, Lassa entry inh -13.6%[46.1 µM] and HCV inh -4.7%.
CN(C(=O)c1cccc(NC(=O)Cc2ccc(NC(=O)C3CCN(C(=O)C4CCC4)CC3)cc2)c1)C1CC1 was read as HCMV antiviral 17.7 and HCV inh -7.9%.
Screening N#Cc1ccc(C23CC4(C2)[C@H](CN(P(=O)(c2ccccc2)c2ccccc2)[C@@H]4c2ccccc2)C3c2ccc(Cl)nc2)cc1 (stereo partly drawn) returned Pf growth 96h 4.15µM*, Pf growth 48h 4.65µM* and HCV inh inconclusive.
For COC(=O)c1[nH]c2ccc(Cl)cc2c1NC(=O)CN1CCC(C(N)=O)CC1 the results were Pf growth 96h inconclusive, Pf growth 48h 11.7µM*, Marburg entry inh -15.1%, HCMV antiviral -2.2, Lassa entry inh 9.0% and HCV inh -13.9%.
`Cc1cc2n(n1)CCCN2C(=O)Nc1ccccc1F` gave HCMV antiviral 1.2 and Lassa entry inh 26.3%[46.1 µM].
O=C(CS(=O)c1ccc(F)cc1)Nc1ccccc1Cl (stereo not drawn) was read as Pf growth 96h 10.6%, Pf growth 48h 12.5%, Marburg entry inh 23.7%[46.1 µM], HCMV antiviral -77.4*, Lassa entry inh -2.4% and HCV inh 11.7%.
COc1ccc(NS(=O)(=O)c2cccc(C(=O)N/N=C/c3ccccc3OC)c2)cc1 was read as Pf growth 96h 47.8%, Pf growth 48h -9.6%, Marburg entry inh -5.3%, HCMV antiviral -13.1, Lassa entry inh 3.9% and HCV inh 16.6%.
CCOc1ccc(S(=O)(=O)N(C)c2ccc(OCC(=O)NCCc3ccc(OC)cc3)cc2)cc1 was read as Pf growth 96h 3.29µM*, Pf growth 48h 93.0%, Marburg entry inh -1.3%, HCMV antiviral inconclusive and HCV inh -19.3%.
CC(C)NC(=O)c1cc2ccccc2o1 was read as Pf growth 96h -8.8%, Pf growth 48h 5.2%, Marburg entry inh inconclusive, HCMV antiviral -27.8, Lassa entry inh 15.6% and HCV inh 0.3%.
`CCOC(=O)C1CCN(c2nc(N)c3c(N)nc(SCC(=O)O)cc3c2C#N)CC1` gave Pf growth 96h 2.62µM*, Pf growth 48h 2.62µM*, HCMV antiviral -13.5 and HCV inh -29.1%.
